Most compounds without a hit are left out; they make up all but 6% or so of the library.
Tau fluor cs – counter-screen for tau fibril formation inhibitors | 280,000 compounds, 0.93% hits | tau K18 P301L Alexa594 fluorescence, heparin fibrillization | Potency, µM (titrated, usually from 57.7 µM); further: nearly all actives have a fitted effect of over 55% in size
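Human K18 P301L tau (15 uM unlabeled plus 0.24 uM Alexa 594-labeled, final) in 100 mM sodium acetate pH 7 was mixed with compound and 20 uM heparin and incubated 6 hr at 37 C.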
VDR inhibitor – inhibitors of human vitamin D receptor; P11473; VDR-SRC2-3 peptide fluorescence polarization, 2 h; Potency, µM, most hits filed as inhibitors; 400,000 compounds, 0.93% hits; AID 504847
Target sequence (P11473 whole entry, looked up): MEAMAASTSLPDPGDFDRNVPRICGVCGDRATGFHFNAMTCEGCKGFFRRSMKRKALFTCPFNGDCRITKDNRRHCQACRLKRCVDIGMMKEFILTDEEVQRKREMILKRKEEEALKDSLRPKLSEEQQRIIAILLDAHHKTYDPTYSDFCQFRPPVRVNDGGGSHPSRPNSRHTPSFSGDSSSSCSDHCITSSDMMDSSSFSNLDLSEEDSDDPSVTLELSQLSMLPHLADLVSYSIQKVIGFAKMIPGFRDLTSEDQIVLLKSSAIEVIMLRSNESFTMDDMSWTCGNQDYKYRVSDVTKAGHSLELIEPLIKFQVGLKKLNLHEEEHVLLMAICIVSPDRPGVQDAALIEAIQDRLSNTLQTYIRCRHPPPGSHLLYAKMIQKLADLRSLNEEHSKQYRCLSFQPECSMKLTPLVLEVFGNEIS
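Two reagent solutions held at 4 deg C in the dark were dispensed, compounds pinned at 23 nl, and the mixture incubated 2 h at room temperature. Read-out: fluorescence polarization of VDR–SRC2-3 peptide binding.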
Sfp inh – Sfp phosphopantetheinyl transferase inhibition. Q9F4F7. 310,000 compounds, 3.5% hits. Potency, µM, most hits filed as inhibitors. Biochemical Sfp PPTase activity, qHTS. AID 1490;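 further: the enzyme is Sfp with the accession as filed and its product quenches rhodamine fluorescence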
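Fluorescence-quenching assay: 15 nM Sfp-PPTase preincubated 15 min at room temperature with compound, then 5 uM rhodamine-CoA and 12.5 uM BHQ-2-labelled YbbR peptide added. Fluorescence (ex 525/em 598 nm) read at start and after 30 min; difference gives rate.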
PLK1 PBD block – PLK1 (human) polo-box domain binding inhibition. Plk1 PBD binding of FITC phosphopeptide, fluorescence polarization. Potency, µM, hits mostly inhibitors. 360,000 compounds, 2.8% hits. P53350; further: series mostly up to about 57 µM; nearly all actives have a fitted effect of over 65% in size
Tau FP inhib – blocks human tau fibril formation measured by polarization. P10636. K18 P301L tau heparin fibrillization, Alexa594 FP, 6 h. Potency, µM (highest dose often 57.7 µM), actives largely listed as inhibitors. 280,000 compounds, 0.39% hits. AID 1468; further: nearly all actives have a fitted effect of over 55% in size
Target sequence (P10636 561-689 P618L limits assumed): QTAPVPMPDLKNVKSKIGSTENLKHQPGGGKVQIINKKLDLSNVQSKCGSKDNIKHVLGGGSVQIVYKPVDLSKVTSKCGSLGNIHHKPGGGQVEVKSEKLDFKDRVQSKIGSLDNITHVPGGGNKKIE
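FP of Alexa 594-tau after heparin (20 uM) induction. Substrate: human K18 P301L, 15 uM unlabeled, 0.24 uM labeled. Buffer 100 mM sodium acetate pH 7. 6 hr, 37 C.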
Tau fibril ThT – tau fibrillization inhibition (ThT binding); P10636; recombinant tau K18 P301L (four-repeat tau fragment), heparin-induced fibrillization, ThT fluorescence; Potency, µM (titrated, usually from 57.4 µM), actives largely listed as inhibitors; 270,000 compounds, 2.1% hits; further: nearly all actives have a fitted effect of over 55% in size
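Recombinant human tau K18 fragment […] carrying P301L, 15 uM unlabeled plus 0.24 uM Alexa 594-labeled, was fibrillized with 20 uM heparin in 100 mM sodium acetate pH 7 for 6 hr at 37 C; 30 uM ThT fluorescence read after 1 hr.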
Of the large screens only hits and unclear results are named; the others gave an inactive call; ! = not active in a repeat; [ ] = another dose, or the depositor's remark. The call rests on the fitted dose curve; in most records, active means well fitted curve in the direction sought with a large enough effect; inconclusive means small, poorly fitted or top-dose-only effect, or another doubt; inactive means no such curve, though single readings can be large; an effect the other way counts as inactive or inconclusive.

CCN(C(=O)C1CCN(S(=O)(=O)c2ccc3c(c2)CCCN3C(=O)C2CCC2)CC1)c1cccc(C)c1	none (no result: Sfp inh, PLK1 PBD block)
c1ccc(Nc2cc(-c3ccoc3)ncn2)cc1	VDR inhibitor 11.2µM, Sfp inh 31.6µM (no result: Tau fluor cs, PLK1 PBD block, Tau FP inhib, Tau fibril ThT)
O=S1(=O)N=C(Oc2cccc3ccccc23)c2ccccc21	Tau fibril ThT inconclusive
C#CCN1CCc2onc(-c3ccc(Br)cc3)c2C1=O	none (no result: Tau fluor cs, VDR inhibitor, Sfp inh, Tau FP inhib, Tau fibril ThT)
C=C1CC[C@H](O)C/C1=C/C=C1\CCC[C@]2(C)C([C@H](C)CCCC(C)(C)O)CC[C@@H]12 (some centres undefined)	Tau fibril ThT inconclusive (no result: PLK1 PBD block)
O=C(CSc1nnc(SCc2ccccc2Cl)s1)N/N=C/c1c[nH]c2ccccc12	Tau fluor cs 14µM[quencher], Tau FP inhib inconclusive
Cc1cccc(C)c1OCC1CNC(=O)O1 (centres undefined)	PLK1 PBD block 26.7µM (no result: Tau fluor cs, Tau FP inhib, Tau fibril ThT)
CCC(=O)Nc1ccc(Cl)c(NC(=S)NC(=O)COc2ccccc2)c1	PLK1 PBD block 27µM
O=C(NCC[C@H]1CC[C@H](NS(=O)(=O)c2ccccc2F)[C@@H](CO)O1)c1ccc(F)cc1	none (no result: Tau fluor cs, VDR inhibitor, Sfp inh, Tau FP inhib, Tau fibril ThT)
CCCN(C(=O)c1sc2nc3n(c(=O)c2c1C)CCCC3)c1ccccc1C	none (no result: Sfp inh, PLK1 PBD block)
CCOc1ccc(Cl)cc1S(=O)(=O)n1nnc2ccccc21	PLK1 PBD block 26.7µM
CC(C)C1C(=O)N(Cc2cn(CC3CCCCC3)nn2)CCS(=O)(=O)N1Cc1ccc(-c2cccc(CO)c2)cc1 (centres undefined)	none (no result: Tau fluor cs, VDR inhibitor, Sfp inh, Tau FP inhib, Tau fibril ThT)
CCOc1cc(C(c2c(C)[nH][nH]c2=O)c2c(C)[nH][nH]c2=O)ccc1OCc1ccc([N+](=O)[O-])cc1	Tau fluor cs inconclusive, VDR inhibitor inconclusive, PLK1 PBD block inconclusive, Tau fibril ThT 11µM
CC1=C(C(N)=O)C(c2cccs2)NC(=S)N1 (centres undefined)	VDR inhibitor inconclusive, PLK1 PBD block 27µM, Tau FP inhib inconclusive
COc1ccc(CN2C(=O)NC3(CCCCCC3)C2=O)cc1F	PLK1 PBD block 3.36µM
O=C1/C(=C\c2cccc(O)c2O)SC(=S)N1Cc1ccccc1	Sfp inh 40µM, PLK1 PBD block 3µM (no result: Tau fluor cs, Tau FP inhib, Tau fibril ThT)
CCC(=O)N1CCc2cc(S(=O)(=O)NCCC(=O)NCc3ccc(C)cc3)ccc21	none (no result: Sfp inh, PLK1 PBD block)
Cc1cc(Cl)ccc1NC(=O)CCC(=O)O	none
O=C(Cc1c(Cl)cccc1Cl)OCc1ccccn1	none (no result: Tau fluor cs, Tau FP inhib, Tau fibril ThT)
C[C@@H]1C(=O)NC2=Nc3cccc(Cl)c3CN21	none (no result: PLK1 PBD block)
FC(F)(F)c1ccccc1-c1ccc2ncnc(NCCN3CCOCC3)c2c1	none (no result: Tau fluor cs, PLK1 PBD block, Tau FP inhib, Tau fibril ThT)
Nc1ccccc1N=Cc1ccc(-c2cccc(Cl)c2)o1	Tau fluor cs inconclusive, Sfp inh 32µM, PLK1 PBD block inconclusive, Tau fibril ThT inconclusive
CCCCn1nnc(NC(=O)Cc2ccc(Cl)cc2)n1	none
N[C@H](C(=O)O)c1nn[nH]n1	Sfp inh 89µM (no result: PLK1 PBD block)
S=c1[nH]nc(C2CCCCC2)n1/N=C/c1ccccc1Br	PLK1 PBD block 11.9µM (no result: Tau fluor cs, Tau FP inhib, Tau fibril ThT)
COc1ccc2c(c1)CC/C(=C\Nc1ccc3c(c1)OCO3)C2=O	Tau fluor cs 14µM[quencher], Sfp inh 22µM, Tau FP inhib inconclusive, Tau fibril ThT 1.3µM
Cc1cc(C(=O)C(C)OC(=O)c2ccc(NC(=O)CC#N)cc2)c(C)n1-c1ccccc1 (centres undefined)	none (no result: Tau fluor cs, Sfp inh, Tau FP inhib, Tau fibril ThT)
CC1(C)O[C@H]2C[C@@H]3[C@H]4CCC5=CC(=O)C=C[C@]5(C)[C@@]4(F)[C@@H](O)C[C@]3(C)[C@]2(C(=O)CO)O1	none (no result: PLK1 PBD block)
COc1ccc(C(=O)NCC(=O)O)cc1	none
COc1ccc(CCNC(=O)c2ccc(Cn3c(=O)c4ccccc4n(Cc4cccc(F)c4)c3=O)cc2)cc1OC	none (no result: Sfp inh, PLK1 PBD block)
C#CCOCCOCCOCCNc1nc(N2CCN(C(=O)[C@H](Cc3cc4ccccc4[nH]3)n3cc([C@@H](N)C(C)CC)nn3)CC2)nc(N2CCN(C(=O)[C@H](Cc3cc4ccccc4[nH]3)n3cc([C@@H](N)Cc4ccc(O)cc4)nn3)CC2)n1 (some centres undefined)	Sfp inh 50µM, Tau fibril ThT inconclusive (no result: VDR inhibitor, PLK1 PBD block)
CCC(C(=O)NCCCN1CCN(C)CC1)n1nc(C)n2c(cc3occc32)c1=O (centres undefined)	none (no result: Tau fluor cs, Tau FP inhib, Tau fibril ThT)
O=C(NN1C(=O)C2C(C1=O)C1C=CC2C12CC2)c1cccnc1 (centres undefined)	none
COC(=O)COc1c(/C=C\c2nc(O)c([N+](=O)[O-])c(=O)[nH]2)cccc1OC	none (no result: Tau fluor cs, Tau FP inhib, Tau fibril ThT)
Oc1ccccc1-c1cc(-c2ccccc2Cl)[nH]n1	Tau fluor cs 14µM[quencher], Tau FP inhib inconclusive
c1ccc2oc(-c3nn4c(Cn5cnc6ccccc65)nnc4s3)cc2c1	PLK1 PBD block inconclusive (no result: Tau fluor cs, Sfp inh, Tau FP inhib, Tau fibril ThT)
CC(C)CCNC(=O)c1nn(C)c2c1CSc1ccccc1-2	none (no result: Sfp inh, PLK1 PBD block)
Cc1ccc(NC(=O)CSc2ccc(C(N)=O)cc2[N+](=O)[O-])cc1C	VDR inhibitor 22µM, PLK1 PBD block 3µM
O=C(O)CCSc1ccccn1	Sfp inh 50µM, PLK1 PBD block 13µM
C=CCOc1cccc(C2C(C(=O)c3ccc(C)o3)=C(O)C(=O)N2c2nccs2)c1 (centres undefined)	Sfp inh inconclusive, PLK1 PBD block inconclusive, Tau FP inhib inconclusive, Tau fibril ThT inconclusive
CC(=O)c1cccc(NC(=O)Cn2cc(C(=O)c3cccc(Cl)c3)c(=O)c3ccc(C)nc32)c1	Tau fluor cs inconclusive, Tau FP inhib inconclusive (no result: Sfp inh, PLK1 PBD block)
O=C(Nc1cccnc1)c1cn(-c2ccccc2)nc1-c1cccs1	Tau fluor cs 17.8µM[quencher], Tau FP inhib 28.2µM
Cc1ccc(-c2noc(-c3nnn(CC(=O)Nc4ccc(C)c(Cl)c4)c3N)n2)cc1	none (no result: Sfp inh, PLK1 PBD block)
COc1ccc(CCNC(=O)C2CCN(C(=O)c3ccc(Br)cc3)CC2)cc1	VDR inhibitor inconclusive, PLK1 PBD block 27µM (no result: Tau fluor cs, Tau FP inhib, Tau fibril ThT)
O=C1CCCN1C(=O)CSc1nnnn1-c1cccc(F)c1	none (no result: Tau fluor cs, Sfp inh, Tau FP inhib, Tau fibril ThT)
